The values below come from PubChem BioAssay (NCATS).

Several values for one entry are separate records, joined by “and”; a condition that tells them apart may be missing. Equal values may be shown once. Results filed as inconclusive are left out. Activity calls are given as the source filed them. Calls come from the whole dose curve; as a rule, active = well fitted inhibition curve with a large enough effect; inconclusive = small, poorly fitted or top-dose-only effect; inactive = no such curve, though single readings can be large or run the other way.
Potency is the fitted concentration of half-maximal effect.

Chain of Cytochrome P450 2D6 (Homo sapiens) (P10635 whole entry, looked up): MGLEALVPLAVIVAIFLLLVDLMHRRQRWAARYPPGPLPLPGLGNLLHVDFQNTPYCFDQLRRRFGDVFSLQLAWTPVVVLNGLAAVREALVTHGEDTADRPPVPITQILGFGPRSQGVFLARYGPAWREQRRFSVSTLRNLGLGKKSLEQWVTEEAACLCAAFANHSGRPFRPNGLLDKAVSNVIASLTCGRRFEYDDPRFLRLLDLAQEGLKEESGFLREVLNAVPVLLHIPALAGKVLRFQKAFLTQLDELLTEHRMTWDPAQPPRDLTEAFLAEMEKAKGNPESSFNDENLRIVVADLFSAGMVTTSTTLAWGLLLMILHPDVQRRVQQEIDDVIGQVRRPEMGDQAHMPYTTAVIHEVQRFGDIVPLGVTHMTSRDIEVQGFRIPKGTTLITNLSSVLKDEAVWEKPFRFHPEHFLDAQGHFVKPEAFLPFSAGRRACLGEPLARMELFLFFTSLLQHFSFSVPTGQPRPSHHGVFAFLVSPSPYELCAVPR

This experiment concerns the target Cytochrome P450 2D6 (Homo sapiens) (UniProt P10635). Description: qHTS Assay for Inhibitors and Substrates of Cytochrome P450 2D6 (AID 891). Note: nearly all actives have a fitted effect of over 60% in size. Particulars: recombinant CYP2D6, luciferin-ME EGE luminescence; series mostly up to 57.1 µM. Here is the method: NIH Molecular Libraries Screening Centers Network [MLSCN]
NIH Chemical Genomics Center [NCGC]
The P450 gene superfamily is involved in the metabolism and clearance of xenobiotics. This assay used human CYP2D6 to measure the demethylation of ethylene glycol ester of luciferin 6' methyl ether (Luciferin-ME EGE; […]) to luciferin. The luciferin is then measured by luminescence after the addition of a luciferase detection reagent. Luciferin-ME EGE concentration in the assay was equal to its Km for CYP2D6. Inhibitors and some substrates limit the production of luciferin, and decrease measured luminescence.
NCGC Assay Protocol Summary:
Two uL of enzyme and substrate mix (final concentrations: 5nM CYP2D6, 30uM Luciferin-ME EGE, 100mM KPO4) were dispensed into a white, solid bottom 1536-well microtiter plate. 23nL of compound was transferred by a pin tool. The plate was incubated at room temperature for 10 min. Two uL of an NADPH regeneration solution (Promega supplied reagent) was dispensed and the reaction was allowed to continue for 60 min at room temperature. Then the reaction was stopped by reconstituted luciferin detection buffer. After another 20 min of incubation the plate was read on the ViewLux (Perkin Elmer) at 60 sec exposure and 2x2 binning. This protocol was carried out with Promega-Glo reagents and further information can be found at http://www.promega.com/tbs/tb325/tb325.pdf. Data were normalized to the to AC100 inhibition (1.43 uM quinidine).
Keywords: P450, CYP2D6, Luciferase, MLSMR, MLSCN, NIH Roadmap, qHTS, NCGC
On the technique in general: Quantitative high-throughput screening tests each substance at several concentrations.
Turning to `c1cncc([C@H]2CCCCN2)c1`, the Potency is 12.6 µM (active).

In the case of `N#Cc1ccc(CN2CC[C@@]3(CCCN(C(=O)Oc4ccccc4)C3)C2)cc1`, the Potency is 3.16 µM (active).

Consider `CC[C@@H]1[C@@H]2C[C@H]3[C@H]4N(C)c5ccccc5[C@@]45C[C@@H]([C@@H]2[C@@H]5O)N3[C@H]1O`, for which the Potency was 3.98 µM (active). Then `CN1Cc2c(ccc3c2OCO3)[C@@H]2[C@@H](O)Cc3cc4c(cc3[C@@H]21)OCO4`, with 199 nM (active) and 79.4 nM (active); and `CCOc1ccc2c(c1)C(C)=CC(C)(C)N2`, with 2.51 µM (active). The figure for `CC(C)CN1CC2(CCN(C(=O)c3ccncc3)CC2)C1` is 3.98 µM (active); for `CN1[C@@H](C[C@@H](O)c2ccccc2)CCC[C@@H]1C[C@H](O)c1ccccc1` it is 0.631 µM (active); for `O=C(Oc1ccccc1)N1CCC2(CC1)CN(C(c1ccccc1)c1ccccc1)C2` it is 7.94 µM (active). In the case of `O=C(Oc1ccccc1)N1CCC[C@@]2(CCN(C(c3ccccc3)c3ccccc3)C2)C1`, the Potency was 5.01 µM (active).

As to `COc1cc2c(cc1O)[C@H]1Cc3ccc(OC)c(O)c3CN1CC2`, the Potency is 0.0316 µM (active).

Regarding `CN1CCc2cc3c(cc2[C@@H]1O)OCO3`, the Potency is 7.94 µM (active). Then `COc1cc2c(c(OC)c1OC)-c1ccc(O)c(=O)cc1[C@@H](NC(C)=O)CC2`, with “inactive”; and `COc1ccc(NC(=O)N2CC[C@@]3(CCCN(C(=O)Oc4ccccc4)C3)C2)cc1`, with 6.31 µM (active); and `CN(C)[C@@H]1C(=O)C(C(N)=O)=C(O)[C@]2(O)C(=O)C3=C(O)c4c(O)cccc4[C@@](C)(O)[C@@H]3C[C@@H]12`, with “inactive”. The entry for `CS(=N)(=O)CC[C@@H](N)C(=O)O` (stereo not given in full) is “inactive”; for `CNC[C@H](O)c1ccc(O)cc1` it is “inactive”. The entry for `O=C1C=C2C=C[C@H]3C[C@@]2(O1)[C@H]1CCCCN31` is “inactive”. In the case of `CC[N@+]1(C)CCC[C@@H](OC(=O)C(O)(c2ccccc2)c2ccccc2)C1`, the Potency was 5.01 µM (active).

Regarding `c1ccc(N2CCCC3(CCNCC3)C2)cc1`, the Potency was 7.94 µM (active). Then `COc1cc2c(cc1O)C[C@H]1c3c(cc(O)c(OC)c3-2)CCN1C`, with 7.94 µM (active); and `C[N+]1=Cc2cc3c(cc2CC1)OCO3`, with 15.8 µM (active); and `COc1ccc2c(c1OC)C(=O)O[C@H]2[C@H]1c2cc3c(cc2CCN1C)OCO3`, with “inactive”. On to `c1ccc(N2CCC3(CCNCC3)CC2)nc1`, for which the Potency was 1.26 µM (active). Then `COc1ccc2c(c1O)-c1c(OC)c(OC)cc3c1[C@H](C2)N(C)CC3`, with “inactive”. The figure for `O=C(Oc1ccccc1)N1CCC2(CCCN(Cc3nccs3)C2)CC1` is 5.01 µM (active); for `CCC[C@@](C)(COC(N)=O)COC(=O)NC(C)C` it is “inactive”. `Clc1ccc([C@@H](OCCN2CCCCC2)c2ccccc2)cc1`: the Potency is 0.0158 µM (active). For the molecule `O=C(c1ccncc1)N1CCC2(CC1)CN(Cc1ccccc1)C2`, the Potency was 6.31 µM (active). The entry for `COc1cc2c(cc1OC)[C@H](C)NCC2` is “inactive”. Then `CCCN(C/C=C\I)[C@@H]1CCc2ccc(O)cc2C1`, with 0.0158 µM (active); and `CN1CC[C@]2(C)c3cc(O)ccc3N(C)[C@@H]12`, with 25.1 µM (active). The figure for `CC(C)CN1CC[C@@]2(CCCN(C(=O)Oc3ccccc3)C2)C1` is 6.31 µM (active); for `CN(C)C(=O)Oc1cc(OC(=O)N(C)C)cc([C@@H](O)CNC(C)(C)C)c1` it is 7.94 µM (active); for `c1cnc(N2CC[C@@]3(CCCNC3)C2)nc1` it is 7.94 µM (active). On to `CC[C@H]1CN2CC[C@@H]1C[C@H]2[C@@H](O)c1ccnc2ccc(OC)cc12`, for which the Potency is 3.16 µM (active). The entry for `CN1CCc2cc3c(cc2[C@@H]1[C@@H]1OC(=O)c2c1ccc1c2OCO1)OCO3` is “inactive”. In the case of `N#Cc1cccc(NC(=O)N2CC[C@@]3(CCCN(C(=O)Oc4ccccc4)C3)C2)c1`, the Potency entry is “inactive”. The entry for `CC(C)NC(=O)N1CC[C@@]2(CCCNC2)C1` is “inactive”.

With `COc1cc2c(cc1O)C[C@H]1c3c(cc(OC)c(O)c3-2)CCN1C`, the Potency is 6.31 µM (active). The figure for `CCN(CC)C(=O)N[C@@H]1C[C@H]2c3cccc4[nH]cc(c34)C[C@@H]2N(C)C1` is 0.0158 µM (active).
